From PubChem BioAssay come the findings set out here.

Each structure is given as a SMILES string. Several values for one entry are separate records, joined by “and”; a condition that tells them apart may be missing. Equal entries are not always repeated. Inconclusive results are not listed. A structure can be active in one record and inactive in another. Activity calls are given as the source filed them.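 The calls were made as follows, unless noted: active = normalized viability below 100% at a tested concentration; inactive = the rest.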

Experiment [1] can be described thus: growth inhibition of DIPG glioma cells, dose response, cell-based, SU-DIPG-XVII, MIPE5.0, CellTiter-Glo, qHTS (AID 1347060; cut-off not given, nearly all actives have AC50 up to about 26 µM;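 also: cells exposed to compound for 48 hours before viability readout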). To be noted: SU-DIPG-XVII viability, CellTiter-Glo ATP luminescence.
A short description of experiment [2]: growth inhibition of DIPG glioma cells, dose response, cell-based, JHH-DIPG-1, MIPE4.0, CellTiter-Glo, qHTS (AID 1347062; cut-off not given, nearly all actives have AC50 up to about 27 µM;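 as to AC50: cells exposed to compound for two days before readout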). As to conditions: JHH-DIPG-1 viability, CellTiter-Glo ATP luminescence.
The nature of experiment [3]: growth inhibition of DIPG glioma cells, dose response, cell-based, SU-DIPG-IV, MIPE4.0, CellTiter-Glo, qHTS (AID 1347063; cut-off not given, nearly all actives have AC50 up to about 30 µM;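 also: compound exposure lasted 48 hours before the viability readout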). As to conditions: SU-DIPG-IV viability, CellTiter-Glo ATP luminescence.
Experiment [4] can be described thus: growth inhibition of DIPG glioma cells, dose response, cell-based, SU-DIPG-XIII, MIPE5.0, CellTiter-Glo, qHTS (AID 1347064; cut-off not given, nearly all actives have AC50 up to about 23 µM;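 as to AC50: cells exposed to compound for 48 hours before the viability read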). To be noted: SU-DIPG-XIII viability, CellTiter-Glo ATP luminescence.
Experiment [5] can be described thus: viability loss in pontine glioma line – cell-based, SU-DIPG-XXV, MIPE5.0, CellTiter-Glo, qHTS, dose response (AID 1347065; cut-off not given, nearly all actives have AC50 up to about 26 µM;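 also: cells exposed to compound for 48 hours before ATP readout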). To be noted: CellTiter-Glo ATP luminescence.
Experiment [6] is described as follows: JHH-DIPG-1 glioma cell viability, MIPE5.0 library, CellTiter-Glo luminescence, qHTS (AID 1347067; cut-off not given, nearly all actives have AC50 up to about 26 µM;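 also: cells exposed to compound for 48 hours before readout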). As to conditions: JHH-DIPG-1 glioma viability, CellTiter-Glo ATP luminescence.
Experiment [7] is described as follows: SU-DIPG-XXV glioma cell viability, MIPE5.0 library, qHTS (AID 1347068; cut-off not given, nearly all actives have IC50 up to about 30 µM;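 as to IC50: cells exposed to compound for 48 hours before viability readout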).
Experiment [8] in a line: sensitizers of A549 cells to miR-34 induction, primary screen, imaging, A549 dox-inducible miR-34, nuclei and caspase counts (AID 1347080;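 active = compounds whose cell count with miR-34 switched on is under 0.7 times the count with it off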). As to conditions: A549 miR-34 inducible, Hoechst nuclei count, 48 h.
Experiment [9] is described as follows: survival rescue of mitochondrial mutant cells in low glucose, primary screen, MELAS cybrids, Rieske KO mouse fibroblasts, CellTiter-Glo (AID 1508586;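 active = mean z-score across replicates of 1.96 or higher in either the MELAS or the Rieske mutant cell line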;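 also: z relative to plate mean and SD of compound and empty wells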).
Experiment [10] in a line: ovarian cancer cell viability with rucaparib, profiling panel, oncology-focused library, rucaparib conditional (AID 1508598). To be noted: patient-derived ovarian cancer cells, CellTiter-Glo viability, 144 h, stronger effect = lower value.
Experiment [11] can be described thus: modifiers of HSF1 nuclear foci, imaging, Selleck Cancer Library (AID 1347162; in the data active = plate-normalised HSF1 focus index below about 0.46). To be noted: human cells, at 10 µM; SSMD: measured here: HSF1 foci SSMD mean; cell count: measured here: cell number; plate-normalised HSF1 focus index: stronger effect = lower value.
The mark [12] stands for this setting: stronger effect = lower value, cell number ratio, induced over uninduced.
The mark [13] stands for this setting: measured here: relative caspase fold change +Dox/-Dox.
The mark [14] stands for this setting: measured here: total cells with miR-34 induction, stronger effect = lower value.
Setting [15] is: measured here: total cells without miR-34 induction.
[16] abbreviates: MELAS cybrid survival, CellTiter-Glo 48 h, stronger effect = higher value.
Where [17] appears, read: Rieske KO mouse fibroblast survival, CellTiter-Glo 72 h.
[18] abbreviates: at 0.000305 µM, OCI-C5x cells, with rucaparib 10 µM, 100% = cells with rucaparib alone.
The mark [19] stands for this setting: at 0.000305 µM, OCI-C5x cells, without rucaparib.
Setting [20] is: at 0.000305 µM, OCI-P5x cells, with rucaparib 20 µM, 100% = cells with rucaparib alone.
Where [21] appears, read: at 0.000305 µM, OCI-P5x cells, without rucaparib.
The mark [22] stands for this setting: at 0.00122 µM, OCI-C5x cells, with rucaparib 10 µM, 100% = cells with rucaparib alone.
Setting [23] is: at 0.00122 µM, OCI-C5x cells, without rucaparib.
Setting [24] is: at 0.00122 µM, OCI-P5x cells, with rucaparib 20 µM, 100% = cells with rucaparib alone.
Setting [25] is: at 0.00122 µM, OCI-P5x cells, without rucaparib.
Setting [26] is: at 0.00488 µM, OCI-C5x cells, with rucaparib 10 µM, 100% = cells with rucaparib alone.
Where [27] appears, read: at 0.00488 µM, OCI-C5x cells, without rucaparib.
The mark [28] stands for this setting: at 0.00488 µM, OCI-P5x cells, with rucaparib 20 µM, 100% = cells with rucaparib alone.
Setting [29] is: at 0.00488 µM, OCI-P5x cells, without rucaparib.
[30] abbreviates: at 0.0195 µM, OCI-C5x cells, with rucaparib 10 µM, 100% = cells with rucaparib alone.
[31] abbreviates: at 0.0195 µM, OCI-C5x cells, without rucaparib.

Regarding `COc1ccc(S(=O)(=O)N(C(C)=O)c2ccccc2/C=C/c2cc[n+]([O-])cc2)cc1`, the AC50 in experiment [1] is 1.48 µM (active); in experiment [2], 0.935 µM (active); in experiment [3] it was 0.372 µM (active); in experiment [4], 2.63 µM (active); in experiment [5], 1.18 µM (active); in experiment [6] it was 1.86 µM (active).
For the compound `COc1cc2nccc(Oc3ccc(NC(=O)C4(C(=O)Nc5ccc(F)cc5)CC4)cc3)c2cc1OC`, the AC50 was 13.2 µM (active) in experiment [1]; 2.35 µM (active) in experiment [2]; 4.69 µM (active) in [3]; 16.6 µM (active) in experiment [4]; 7.42 µM (active) in experiment [5]; 11.8 µM (active) in experiment [6]. In experiment [7], the IC50 is 8.33 µM (active). In addition, the fold change is 1.18 (inactive) and 1.06 (inactive) in experiment [8] (setting [12]); 0.894 and 0.677 in experiment [8] (setting [13]). The cell count was 1810 and 3700 in experiment [8] (setting [14]); 1540 and 3490 in experiment [8] (setting [15]). Moreover, the z-score in experiment [9] (setting [16]) was -0.475 (inactive) and -0.436 (inactive); in [9] (setting [17]) it was 1.25 and 1.04. The viability was 114% (inactive) in experiment [10] (setting [18]); 126% (inactive) in experiment [10] (setting [19]); 85.5% (active) in experiment [10] (setting [20]); 68.9% (active) in experiment [10] (setting [21]); 115% (inactive) in [10] (setting [22]); 119% (inactive) in [10] (setting [23]). Also, the viability is 59.2% (active) in experiment [10] (setting [24]); 22.8% (active) in experiment [10] (setting [25]); 110% (inactive) in experiment [10] (setting [26]); 114% (inactive) in experiment [10] (setting [27]); 94.7% (active) in experiment [10] (setting [28]); 99.9% (active) in experiment [10] (setting [29]). The viability in experiment [10] (setting [30]) was 118% (inactive); in experiment [10] (setting [31]), 122% (inactive); in [10] (at 0.0195 µM, OCI-P5x cells, with rucaparib 20 µM, 100% = cells with rucaparib alone), 94.3% (active); in experiment [10] (at 0.0195 µM, OCI-P5x cells, without rucaparib), 101% (inactive); in experiment [10] (at 0.0781 µM, OCI-C5x cells, with rucaparib 10 µM, 100% = cells with rucaparib alone), 127% (inactive); in experiment [10] (at 0.0781 µM, OCI-C5x cells, without rucaparib), 115% (inactive). The viability is 93.1% (active) in experiment [10] (at 0.0781 µM, OCI-P5x cells, with rucaparib 20 µM, 100% = cells with rucaparib alone); 101% (inactive) in [10] (at 0.0781 µM, OCI-P5x cells, without rucaparib); 130% (inactive) in experiment [10] (at 0.313 µM, OCI-C5x cells, with rucaparib 10 µM, 100% = cells with rucaparib alone); 129% (inactive) in experiment [10] (at 0.313 µM, OCI-C5x cells, without rucaparib); 87.8% (active) in [10] (at 0.313 µM, OCI-P5x cells, with rucaparib 20 µM, 100% = cells with rucaparib alone); 94.8% (active) in experiment [10] (at 0.313 µM, OCI-P5x cells, without rucaparib). In addition, the viability in experiment [10] (at 1.25 µM, OCI-C5x cells, with rucaparib 10 µM, 100% = cells with rucaparib alone) is 147% (inactive); in [10] (at 1.25 µM, OCI-C5x cells, without rucaparib) it was 133% (inactive); in experiment [10] (at 1.25 µM, OCI-P5x cells, with rucaparib 20 µM, 100% = cells with rucaparib alone) it was 84.5% (active); in experiment [10] (at 1.25 µM, OCI-P5x cells, without rucaparib) it was 91.5% (active); in experiment [10] (at 5 µM, OCI-C5x cells, with rucaparib 10 µM, 100% = cells with rucaparib alone), 146% (inactive); in experiment [10] (at 5 µM, OCI-C5x cells, without rucaparib) it was 133% (inactive). Besides, the viability in experiment [10] (at 5 µM, OCI-P5x cells, with rucaparib 20 µM, 100% = cells with rucaparib alone) was 74.7% (active); in experiment [10] (at 5 µM, OCI-P5x cells, without rucaparib), 85.4% (active).
With `CC1(C)Cc2c(-c3ccccc3)c(-c3ccc(Cl)cc3)c(CC(=O)O)n2C1`, the AC50 is 26.3 µM (active) in experiment [1] and 18.7 µM (active) in experiment [3]. The compound was classed as inactive in experiment [2], in experiment [4] and in experiment [7]. For the same compound, the fold change was 0.932 (inactive) in experiment [8] (setting [12]) and 1.58 in [8] (setting [13]). Also, the cell count in experiment [8] (setting [14]) worked out at 5140; in experiment [8] (setting [15]), 5520. Also, the z-score was -0.384 (inactive) in [9] (setting [16]) and 1.11 in [9] (setting [17]).
On to `CN(c1ncccc1CNc1nc(Nc2ccc3c(c2)CC(=O)N3)ncc1C(F)(F)F)S(C)(=O)=O`, for which the AC50 in experiment [1] is 5.25 µM (active); in experiment [2], 5.9 µM (active); in [3], 4.18 µM (active); in experiment [4] it was 8.33 µM (active); in [5], 3.72 µM (active); in [6] it was 8.33 µM (active). Moreover, the IC50 in experiment [7] was 11.8 µM (active). The fold change in [8] (setting [12]) is 0.847 (inactive) and 0.961 (inactive) and 0.946 (inactive); in experiment [8] (setting [13]) it was 0.469 and 1.06 and 0.671. The cell count in [8] (setting [14]) was 1490 and 1380 and 1080; in experiment [8] (setting [15]), 1760 and 1430 and 1140; in [11], 4390. This compound registered an SSMD in experiment [11] of -7.81. In addition, the plate-normalised HSF1 focus index in [11] was 0.528 (inactive). Moreover, the z-score in [9] (setting [16]) is -0.34 (inactive) and -0.161 (inactive) and 2.09 (active); in [9] (setting [17]), -0.291 and -0.23 and -5.55. The viability in [10] (setting [18]) is 100% (inactive); in [10] (setting [19]), 125% (inactive); in [10] (setting [20]), 105% (inactive); in experiment [10] (setting [21]), 110% (inactive); in [10] (setting [22]), 110% (inactive); in [10] (setting [23]), 111% (inactive). The viability in experiment [10] (setting [24]) was 110% (inactive); in experiment [10] (setting [25]), 110% (inactive); in experiment [10] (setting [26]) it was 106% (inactive); in experiment [10] (setting [27]), 130% (inactive); in experiment [10] (setting [28]) it was 99.2% (active); in experiment [10] (setting [29]), 108% (inactive). The figures for the viability in experiment [10] (setting [30]) and in experiment [10] (setting [31]) were 115% (inactive) and 122% (inactive), respectively.
